# Results as given in PubChem BioAssay AID651640 (Broad Institute, 2012).
# Values joined by “and” are separate entries in the source; they are usually repeats but may differ in a detail not shown here. Equal entries are not always repeated. Among all 350,000 compounds or so, about 6,000 (1.7%) were called active. About 5% were inconclusive and are not listed. Cut-off read from the data, not from the text of the source: active = CPE inhibition above about 20% (passing the limit was not always enough); inconclusive = no clear call, values can overlap the other calls; tested in BHK-21 cells. Many of the other results were omitted from the sample, so actives are more common in it than they were. Some compounds were tested as several samples or in several runs, with calls that do not always agree.
# Experiment: inhibitors of DENV2 cytopathic effect, primary screen, cell-based, plate reader, single concentration (AID 651640);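 note: 0% = median of neutral control wells and 100% = median of positive control wells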
# Settings: DENV2-infected cells, cytopathic effect rescue, at 9.99 µM, stronger effect = higher value
row,Structure (SMILES),CPE inhibition
1,COCCNC(=O)CSc1nc(N)c(NC(=O)c2ccco2)c(=O)[nH]1,96.9% (active)
2,COc1ccc2c3c([nH]c2c1)[C@H](CO)N(C(=O)NC1CCCC1)CC31CN(C(=O)Nc2cccc(F)c2)C1,9.59% (inactive)
3,C[C@@H]1CN([C@H](C)CO)C(=O)c2cc(C#Cc3ccccn3)cnc2O[C@H]1CN(C)CC1CCOCC1,-1.46% (inactive)
4,COC(=O)[C@]1(Cc2ccccc2)NC=C(C(=O)c2ccccc2)[C@@H]1c1cccc(OC)c1,-11.9% (inactive)
5,O=C(COc1ccccc1)Nc1ccc(N2CCN(C(=O)c3cccs3)CC2)cc1,21.9% (active)
6,Cc1noc(C)c1NC(=O)N(C)C[C@@H]1Oc2cc(Br)ccc2S(=O)(=O)N([C@@H](C)CO)C[C@H]1C,21.5% (active) and 2.3% (inactive)
7,CCC(=O)N(C)C[C@@H]1Oc2cc(-c3ccc(OC)cc3)ccc2S(=O)(=O)N([C@@H](C)CO)C[C@H]1C,-4.79% (inactive)
8,C[C@@H]1CN([C@@H](C)CO)S(=O)(=O)c2ccc(C3=CCCCC3)cc2O[C@@H]1CN(C)Cc1cccc(C(=O)O)c1,0.212% (inactive)
9,C[C@H](CO)N1C[C@H](C)[C@@H](CN(C)Cc2cncnc2)Oc2cc(-c3ccccc3)ccc2S1(=O)=O,-3.98% (inactive)
10,COc1ccc(S(=O)(=O)N(C)C[C@H]2OCCCC[C@@H](C)Oc3ccc(NC(=O)NC(C)C)cc3C(=O)N([C@H](C)CO)C[C@H]2C)cc1,-2.15% (inactive)
11,COCc1cn(CC[C@H]2CC[C@@H](NC(=O)Nc3ccc(OC)cc3)[C@@H](CO)O2)nn1,0.762% (inactive)
12,C[C@H]1CN([C@@H](C)CO)C(=O)c2cc(Br)cnc2O[C@@H]1CN(C)C(=O)c1ccccc1F,2.37% (inactive)
13,CS(=O)(=O)N1[C@H](C#N)[C@H](c2ccc(C#CC3CC3)cc2)[C@H]1CO,4.72% (inactive)
14,Cc1noc(C)c1S(=O)(=O)N(C)C[C@@H]1OCCCC[C@H](C)Oc2ccc(NC(=O)NC(C)C)cc2C(=O)N([C@H](C)CO)C[C@@H]1C,51.8% (active)
15,C[C@H]1CN([C@@H](C)CO)C(=O)Cc2cc(NC(=O)CCCCCC(=O)Nc3ccccc3N)ccc2O[C@H]1CN(C)C(=O)Nc1ccc(F)cc1,6.87% (inactive)
16,CO[C@@H]1CN(C)C(=O)c2cc(NC(=O)C3CC3)ccc2OC[C@@H](C)N(Cc2ccc(F)cc2)C[C@@H]1C,3.49% (inactive)
17,C[C@@H]1CN([C@@H](C)CO)C(=O)Cc2cc(NC(=O)CCCCCC(=O)Nc3ccccc3N)ccc2O[C@H]1CN(C)Cc1ccc(Cl)c(Cl)c1,35.5% (active)
18,COc1ccc(S(=O)(=O)N(C)C[C@@H]2Oc3ccc(NC(=O)Nc4c(C)noc4C)cc3C(=O)N([C@H](C)CO)C[C@@H]2C)cc1,-4.21% (inactive) and 6.91% (inactive)
19,C[C@@H]1CN([C@H](C)CO)C(=O)c2cc(C#Cc3cccnc3)cnc2O[C@@H]1CN(C)Cc1ccc(F)cc1,-0.76% (inactive)
20,CO[C@H]1CN(C)C(=O)c2cc(NC(=O)c3ccccc3)ccc2OC[C@H](C)NC[C@H]1C,-12.8% (inactive)
21,CC(C)NC(=O)N1[C@H](CO)[C@@H]2c3ccccc3N(C(=O)c3ccccc3F)C[C@@H]21,54.6% (active)
22,C[C@@H]1CN([C@@H](C)CO)C(=O)Cc2cc(NC(=O)C3CCCCC3)ccc2O[C@@H]1CN(C)C(=O)Nc1ccc(C(F)(F)F)cc1,2.75% (inactive)
23,CCC(=O)N1CCC2(CC1)CN(Cc1cccc(OC)c1)[C@@H](CO)c1[nH]c3cc(OC)ccc3c12,-4.07% (inactive)
24,CN(C)C(=O)[C@@H]1[C@@H](CO)[C@@H]2Cn3c(ccc(-c4ccccc4)c3=O)[C@@H]2N1CCC(F)(F)F,3.4% (inactive)
25,Cc1cc([N+](=O)[O-])nn1Cc1ccc(F)cc1,-2.03% (inactive)
26,C[C@H](CO)N1C[C@H](C)[C@H](CN(C)C)Oc2ncc(C#Cc3ccc(F)cc3)cc2C1=O,-5.08% (inactive) and 2.36% (inactive)
27,CN1C(=O)c2cc(NC(=O)C3CCOCC3)ccc2OC[C@@H]2O[C@@H](CC(=O)NCC3CC3)CC[C@@H]21,-9.75% (inactive)
28,C[C@@H]1CN([C@@H](C)CO)C(=O)Cc2cc(NS(C)(=O)=O)ccc2O[C@H]1CN(C)C(=O)Nc1ccccc1,16.2% (inactive)
